We go through 40 sequences from the supplement of paper PMC6555819.

For the assay, the system named is LXRb:RXRa (NR concentration 270 nM, RXRa partner concentration 90 nM). Kind of assay: PBM binding z-score (relative to random genomic background probes); higher = stronger binding; sequences stand for … in GC…GCGATTGACAGCGTAGAATGAAGG
The procedure:
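Protein-binding microarray (Agilent 4x180K custom design, double-stranded 60-nt probes: 5' GC cap, 34-nt variable region, 24-nt constant primer region; full probe sequence given). Purified or IVT nuclear receptor:RXRα heterodimers (3:1 NR:RXRα, mostly 270:90 nM) or homodimers were incubated for 1 h in PBS with 2% milk and no ligand, then detected with Alexa488 antibodies. Fluorescence from o1-orientation probes (~5 replicates averaged) was converted to z-scores against 500 random hg19 background probes. Variable regions are seed direct-repeat (DR0–DR5) sites, all their single-nucleotide variants and half-site ablations.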
TAGCCTAGGTCATTCAGGGGCCAGCATAGAAAGC: the PBM binding z-score worked out at 3.03.

In the case of GCTGCTAGGTCAACTGATGGCCAGCTAAAGCTCG, the PBM binding z-score was 1.66.

With ATATGTAGGTTAAGCGTCATTCAGGTTGGTTCGC, the PBM binding z-score turned out to be 0.883.

As to TTACCAAGGTCAAGGTCGTTGATCCCTCTGTAGA, the PBM binding z-score was found to be 5.02.

TAGCCTAGTTCATTCAGGGGCCAGTATAGAAAGC came in with a PBM binding z-score of 0.643.

TAGCCTAGGTCATGCGGGACAGTATAGTGTCGGC: the PBM binding z-score worked out at 1.88.

ACTCGGATGACAAAGGTCAGAGCTACGCCAGTGA displayed a PBM binding z-score of 3.36.

As to TAGCCTAGGTTATGGGCCAGTATACCACGCGAAC, the PBM binding z-score worked out at 0.13.

With AGAATGAGGTTAAACGTAGATCAGGGAAGAAAGT, the PBM binding z-score was 2.42.

TACCCTAGGTCATGGGCCAGTATACCACGCGAAC displayed a PBM binding z-score of 4.07.

AATACAGGGTCATCGTACGCCAGAGTACGCACAG registered a PBM binding z-score of 4.92.

The sequence GGAACGAGGTCAAGTTGATAGCAGAGTTTGATGG returned a PBM binding z-score of 5.3.

In the case of CGAACTAGGTCACCCAGGACAGTGAATACATTGA, the PBM binding z-score worked out at 1.93.

As for AACGAAAGGTCGAAGGTGAGTATACCCACCCGAA, the PBM binding z-score was 3.06.

Turning to TCTGCTAGGTCAACGATGGTCAGTTAATCTGCTA, the PBM binding z-score was 1.72.

The sequence ATCGAAAGGTCGAAGGTGCGTATACCCACCCGAA yielded a PBM binding z-score of 2.33.

GATATAGGGTCAGCTAGAGGCCAGAGTATGGAAA returned a PBM binding z-score of 2.77.

CGAACTAGGTCGCCAGGACAGTGAAGAGGTTGGA displayed a PBM binding z-score of -0.222.

Regarding CAAACCAGGTCAAAGGTCAAAGTCGAGCCAACCA, the PBM binding z-score is 7.49.

As for ACTCGGTGGACAAAGGTCAGAGCTACGCCAGTGA, the PBM binding z-score is 2.99.

As for CCTTACGGGTAACGAGGTTATAGCACGACGAGCG, the PBM binding z-score was determined as 0.414.

Take TCTGCTAGGTCATCGATGGTCAGCTAATCTGCTA: the PBM binding z-score is 1.73.

The sequence TAGCCTAGGTCATACAGGGGCCAGTATAGAAAGC displayed a PBM binding z-score of 2.48.

For CGTCAAAGTTCAAGGTCACGTAACAGAAAGCAGC, the PBM binding z-score is 5.52.

Turning to TCTAGTTGGTCACGGAGGACACACACGACGGGTA, the PBM binding z-score is 0.424.

AAAACAGGGTCATCGTAGGCCAGAGTACGCACAG: the PBM binding z-score was found to be 4.8.

The sequence TACCCTAGGTCATTCAGGGGCCAGTATAGAAAGC had a PBM binding z-score of 4.5.

CCTAGTTGGTCAAGGTCACACCCGCTATAGGTAC came in with a PBM binding z-score of 3.5.

With CGAACTAGGTCATTGACAGGACAGTGGATAGTAA, the PBM binding z-score came out at 1.97.

The sequence TCTAGTTGGTCACGGAGGTCCCACACGACGGGTA showed a PBM binding z-score of 0.167.

Regarding TAGCCTAGGTCATGCGGGCCAATATAGTGTCGGC, the PBM binding z-score stood at 1.9.

As for ATTTGTAGGTTACATCCGGGTCATTCAGGCTATG, the PBM binding z-score was 3.54.

Sequence CCTACTGGGCCATTCAGAGGGCATTGATCATATG gave a PBM binding z-score of -0.224.

CCGAGAAGGTTACGAGGGGGCATTCAGTGCGAAT returned a PBM binding z-score of 7.2.

In turn, TCTATTAGTTGATTAGGGCAACCGAAACAGCGGA returned a PBM binding z-score of 0.544.

With CGAACTAGGTCAAGGCCAGTGAATCTCCGCACGC, the PBM binding z-score stood at 1.44.

As for CGAACGAGGTCATTGACAGGACAGTGAATAGTAA, the PBM binding z-score amounted to 5.01.

The sequence CCTACTCGGCCAAAAAGGTCATTGATGCCGATAA registered a PBM binding z-score of 4.63.

ATATGTAGGTTACATCCGGGTCATCCAGGCTATG yielded a PBM binding z-score of 2.76.

CGAACGAGGTCAAAGGACAGTGAAAGGCGACGTA returned a PBM binding z-score of 4.81.
